PubChem BioAssay AID504850 (National Center for Advancing Translational Sciences (NCATS), 2011)
The whole screen tested about 2,300 compounds, of which about 1,200 (52%) were called active. Not shown: some 34% with an inconclusive outcome. The set was probably picked from earlier hits. This is one part of the list. Values without a mark were called inactive. Calls follow the shape of the dose curve; as a rule, active = well fitted inhibition curve with a large enough effect; inconclusive = small, poorly fitted or top-dose-only effect, or effect the other way; inactive = no such curve, though single readings can be large or run the other way.
% is scaled to controls: 0 for no effect and ±100 for the full control effect; potency is read from the fitted curve at half-maximal effect.

Assay: Confirmation screen for delayed death inhibitors of the malarial parasite plastid, 48 hour incubation; also: nearly all actives have a fitted effect of over 65% in size
Details: P. falciparum-infected erythrocytes, luciferase growth; series mostly up to 28.7 µM; activity change, negative = inhibition: at the top concentration
Source text: The goal of this screen is to discover new antimalarial compounds that act by inhibiting the development of the apicoplast in the malarial parasite Plasmodium falciparum. The biochemical processes that make this organelle essential for erythrocytic stage parasites are not well understood. However, antibiotics, such as azithromycin and tetracycline, which target the apicoplast translational machinery, have a potent antimalarial effect. […] We have developed a cell-based assay that measures parasite growth based on the expression of an integrated copy of a firefly luciferase reporter. To detect small molecules that cause this "delayed death phenotype, erythrocytes infected with the luciferase-expressing parasites were incubated with compounds for either one or two generations, corresponding to 48 and 96 hours, respectively. Compounds that inhibit parasite growth in the second generation, but not the first, should be enriched in antimalarials that target the apicoplast. Growth inhibition is detected by a decrease in luciferase activity. MLPCN Grant: R21 NS059500 Assay Provider: David Fidock and Eric Ekland, Columbia University Keywords: NIH Roadmap, MLPCN, MLI, MLSMR, qHTS, NCGC, qHTS, malaria, luciferase, viability
Four microliters of culture medium (RPMI 1640 with 0.5% w/v Albumax (GIBCO), 24 mM sodium bicarbonate and 10 ug/mL gentamycin) were dispensed by a Multi-drop Combi into white solid 1536-well plates (Grenier) and 23 nL compound was added by a pin tool. Four microliters of infected erythrocytes (2% hematocrit, 0.1% parasitemia final concentration) in culture medium were dispensed and the plates incubated for 48 hours at 37 C in 5% CO2. Two microliters of luciferase detection reagent was added and luminescence was detected by a ViewLux (PerkinElmer) reader.
In the case of `CSc1ccc(/C=C/C(=O)c2ccc(NC(=O)C(C)C)cc2)cc1`, the Potency is reported as 15.8 µM (active). In the case of `Cc1cccc(Nc2nc3c(S(=O)(=O)c4ccccc4)nnn3c3ccccc23)c1C`, the Potency is reported as 4.47 µM (active). For `COc1ccccc1N(Cc1ccccc1)S(=O)(=O)c1cccc(C(=O)Nc2ccccn2)c1`, the Potency was 8.91 µM (active). With `CCOc1ccc(N(C)C(=O)CCc2nnc3ccc(N4CCCCC4)nn23)cc1` the Potency was 11.2 µM (active). With `CN(Cc1ccccc1)C(=O)c1ccc(NC(=O)Cc2cccc(NC(=O)C3CCCN(C(=O)CCc4ccccc4)C3)c2)cc1` (stereo unspecified) the Potency was 7.08 µM (active). In the case of `COc1cc(CN2CCN(S(=O)(=O)c3ccccc3)CC2)cc(OC)c1OC`, the Potency is reported as 3.16 µM (active). For `COc1cc(-c2ccc(NC(=O)NC3CC3)c(OC)c2)ccc1NC(=O)NC1CC1`, the Potency was 12.6 µM (active). With `CCC1CCCCN1CCCNC(=O)CNC(=O)c1nn(-c2ccc(OC)c(Cl)c2)c(=O)c2ccccc12` (stereo unspecified) the Potency was 11.2 µM (active). For `O=S(=O)(CC(CN1CCCCC1)N1CCCCC1)c1ccccc1` (stereo unspecified), the Potency was 11.2 µM (active). With `OC1(c2cccs2)CN(c2ccc(Cl)cc2)C2=[N+]1CCCC2` (stereo unspecified) the Potency was 10 µM (active). For `O=c1oc2ccccc2c(O)c1CN1CCCCC1`, the “activity change, negative = inhibition” value was 18.3%. With `O=C(Nc1ccc(N2CCN(C(=O)c3cccs3)CC2)cc1)c1ccc([N+](=O)[O-])o1` the Potency was 3.55 µM (active). In the case of `O=C(NCc1ccccn1)Nc1cc(Cl)ccc1Cl`, the Potency is reported as 5.01 µM (active). For `COc1ccc(S(=O)(=O)N(C)c2ccc(C(=O)Nc3cccnc3)cc2)cc1OC`, the Potency was 14.1 µM (active). With `CCC(=O)N1CCc2cc(S(=O)(=O)N3CCCCCC3)ccc21` the Potency was 12.6 µM (active). For `COc1ccc2cc3[n+](cc2c1OC)CCc1cc2c(cc1-3)OCO2`, the Potency was 1.12 µM (active). With `CCCCCn1c(=O)c2ccccc2n2c(CCl)nnc12` the Potency was 10 µM (active). With `CCc1ccc(C2c3[nH]c4ccccc4c3CCN2C(=O)c2cc(C)nn2C)cc1` (stereo unspecified) the Potency was 5.01 µM (active). For `CCOC(=O)C(=Cc1ccc(Br)cc1)C(=O)OCC`, the Potency was 10 µM (active). For `Cc1ccc(Cn2c(C)nc3c(c2=O)c2nc4ccccc4nc2n3Cc2ccco2)cc1`, the Potency was 7.08 µM (active). In the case of `Cc1ccc(-n2cc(CN3CCC(CO)(Cc4cccc(C(F)(F)F)c4)CC3)cn2)cc1`, the Potency is reported as 7.94 µM (active). In the case of `O=S1(=O)C=C(Sc2nnc(-c3ccccc3)o2)c2ccccc21`, the Potency is reported as 12.6 µM (active). In the case of `Clc1ccc(-c2c[n+](Cc3ccc(Cl)cc3Cl)c3n2CCCCC3)cc1`, the Potency is reported as 1.26 µM (active). For `Cc1cc2nsnc2c(S(=O)(=O)N2CCN(C)CC2)c1C`, the “activity change, negative = inhibition” value was -4.46%. For `O=[N+]([O-])c1cncc([N+](=O)[O-])c1Nc1cccc(O)c1`, the Potency was 12.6 µM (active). With `CC(C)(C)NC(=O)[C@H]1CN(Cc2cccnc2)CCN1C[C@@H](O)C[C@@H](Cc1ccccc1)C(=O)N[C@H]1c2ccccc2C[C@H]1O` the Potency was 7.94 µM (active). With `Cc1ccc(-c2nc(-c3cccnc3)sc2CC(=O)Nc2ccc(C)c(Cl)c2)cc1` the Potency was 4.47 µM (active). For `CSc1ccc(CNc2cccc3ccccc23)cc1`, the “activity change, negative = inhibition” value was -25.2%. In the case of `O=C(c1ccco1)N1CCN(C(=O)C2CCCc3c2[nH]c2ccc(Cl)cc32)CC1` (stereo unspecified), the Potency is reported as 14.1 µM (active). For `COc1cccc(C(=O)N/N=C(\C)CC(=O)Nc2ccc(N(C)C)cc2)c1`, the “activity change, negative = inhibition” value was -13.9%. For `CN1CCN(C(=O)CCN2C(=O)/C(=C/c3cccc(Br)c3)SC2=S)CC1`, the Potency was 11.2 µM (active). For `O=C(COC(=O)c1c2c(nc3ccccc13)CCN(Cc1ccccc1)C2)Nc1c(F)cccc1F`, the Potency was 6.31 µM (active). With `CC(C)C(=O)N1CCN(c2ccc(NC(=O)c3ccc([N+](=O)[O-])o3)cc2)CC1` the Potency was 8.91 µM (active). With `COC(=O)[C@@]12CCCN1[C@H](c1ccc(-c3cccc(Cl)c3)c(OC)c1)[C@H]1C(=O)N(C)C(=O)[C@H]12` the Potency was 2.82 µM (active). For `O=C(COc1cccc2ccccc12)Nc1ccc(Cl)cc1C(=O)O`, the “activity change, negative = inhibition” value was -10%. With `CCc1nc(SCC(=O)Nc2ccccc2OC)c2c(C)c(C)sc2n1` the Potency was 12.6 µM (active). With `CC(C)(C)C(=O)/C(=C\c1cccc([N+](=O)[O-])c1)n1cncn1` the Potency was 14.1 µM (active). In the case of `CC(C)CC1c2[nH]c3ccccc3c2CCN1CCCn1cccn1` (stereo unspecified), the Potency is reported as 12.6 µM (active). For `Cc1ccc(-n2nnnc2SCC(=O)Nc2ccccc2-c2ccccc2)cc1C`, the “activity change, negative = inhibition” value was -14.7%. With `Cn1nc([N+](=O)[O-])nc1Sc1nnc(-c2ccccc2)o1` the Potency was 11.2 µM (active). In the case of `CC(C)N(C(=O)CSc1nnc(-c2ccc3c(c2)OCO3)n1C)C(C)C`, the Potency is reported as 11.2 µM (active). In the case of `Cn1c(=O)c2c([nH]c(=O)n2C)n(C)c1=O`, the “activity change, negative = inhibition” value is reported as -0.358%. With `N#CCc1ccc(C(=O)c2ccccc2F)s1` the “activity change, negative = inhibition” value was 0.887%. For `COc1ccc(NC(=O)c2c(-c3c(Cl)cccc3Cl)noc2C)c(OC)c1`, the Potency was 3.16 µM (active). With `C=C[C@]1(C)C[C@@H](OC(=O)CSCCN(CC)CC)[C@]2(C)C(C)CC[C@]3(CCC(=O)[C@H]32)[C@@H](C)[C@@H]1O` (stereo partly specified) the Potency was 14.1 µM (active). In the case of `S=c1[nH]nc(-c2cc(-c3ccccc3)n[nH]2)n1/N=C/C(Br)=C/c1ccccc1`, the Potency is reported as 6.31 µM (active).
